According to PubChem BioAssay (NCATS):
Inconclusive results are not listed. Activity calls are given as the source filed them. The call rests on the fitted dose curve; in most records, active means well fitted cell-killing curve with a large enough effect; inconclusive means small, poorly fitted or top-dose-only effect, or effect the other way; inactive means flat fitted curve, though single readings scatter.

Columns and labels:
Experiment in all cases: Primary qHTS to identify gynecologic anti-cancer compounds using libraries of approved drugs and bioactive compounds (AID 1345084); further: nearly all actives have a fitted effect of over 55% in size
Settings in all cases: Gynecologic cancer cell panel viability, ATPlite luminescence, 48 h; series mostly up to 57.5 µM
[1] = system: SKOV3
In short: (§1)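 Cells, 1,000 per well, plated 16 h, then exposed 48 h at 37 C to compounds. Viability by ATPlite luminescence after 15 min at room temperature.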

[2] = system: Tov-21-G
In short: as §1

[3] = system: Tov112D
In short: as §1

Measured: Potency

CC(=O)N[C@H](Cc1c[nH]c2ccccc12)C(=O)OCc1cc(C(F)(F)F)cc(C(F)(F)F)c1
inactive: all assays above

C/C=C/C=C/C(O)=C1/C(=O)[C@]2(C)C3/C(=C(O)/C=C/C=C/C)C(=O)C4(C)C1[C@]1(C)O[C@@]4(O)[C@@]3(C)O[C@@]12O
inactive: all assays above

O=C(OC[C@H]1O[C@H](O[C@]2(CO)O[C@H](CO)[C@@H](O)[C@@H]2O)[C@H](O)[C@@H](O)[C@@H]1O)c1ccc(O)cc1
inactive: all assays above

C[C@H](/C=C/[C@@]1(O)[C@H](C)CC(=O)CC1(C)C)O[C@@H]1O[C@H](CO[C@@H]2OC[C@@H](O)[C@H](O)[C@H]2O)[C@@H](O)[C@H](O)[C@H]1O
inactive: all assays above

C=C(COC(=O)C(C)C)C1Oc2cc(C(C)=O)ccc2C1OC(=O)C(C)C (stereo unspecified)
inactive: all assays above

COc1ccnc2[nH]cc(C(=O)C(=O)N3CCN(C(=O)c4ccccc4)CC3C)c12 (stereo unspecified)
inactive: all assays above

CC(=O)/C=C/C1(O)C(C)=CC(=O)CC1(C)C (stereo unspecified)
inactive: all assays above

O=C(O)CCc1c(C(=O)O)[nH]c2cc(Cl)cc(Cl)c12
inactive: all assays above

C[C@H]1[C@H](C)CC[C@]2(C(=O)O)CC[C@]3(C)C(=CCC4[C@@]5(C)C[C@@H](O)[C@H](O)C(C)(C)C5CC[C@]43C)[C@H]12 (stereo partly specified)
inactive: all assays above

CCC1=C(C)C(=O)C(C)CC12C(=O)CCC2C(=O)O (stereo unspecified)
inactive: all assays above

O=C(NC1Cc2ccccc2N(C[C@@H](O)CO)C1=O)c1cc2cc(Cl)sc2[nH]1 (stereo partly specified)
inactive: all assays above

COc1c(C)c(OCC=C(C)C)cc2c1COC2=O
inactive: all assays above

CC(=O)NCC1CN(c2ccc(-c3ccc(CNCc4cn[nH]n4)cc3)c(F)c2)C(=O)O1 (stereo unspecified)
inactive: all assays above

O=C(O)CC/C=C\C[C@H]1CO[C@@H](c2ccccc2Cl)O[C@H]1c1ccccc1O
inactive: all assays above

C=C1C2(C)CC3C4(C)OC(C5OC56C4=CC(=O)OC6(C)C)C3(C)C13C(=O)OC(C)C3(O)C2=O (stereo unspecified)
inactive: all assays above

C[C@@H]1O[C@@H](OC[C@H]2O[C@@H](OCc3ccccc3)[C@H](O)[C@@H](O)[C@@H]2O)[C@H](O)[C@H](O)[C@H]1O
inactive: all assays above

COC(=O)C1=COC(OC2OC(CO)C(O)C(O)C2O)C2C(COC(=O)/C=C/c3ccc(O)c(O)c3)C(O)C(O)C12 (stereo unspecified)
inactive: all assays above

O=C(O)CC1CCC(c2ccc(-c3ccc(Nc4ccc(C(F)(F)F)nc4)cn3)cc2)CC1 (stereo unspecified)
inactive: all assays above

CC1=CC(=O)CC(C)(C)C1/C=C/C(C)OC1OC(COC2OCC(O)C(O)C2O)C(O)C(O)C1O (stereo unspecified)
inactive: all assays above

CC1(C)[C@@H]2CC=C(CO[C@@H]3O[C@H](CO[C@@H]4OC[C@H](O)[C@H](O)[C@H]4O)[C@@H](O)[C@H](O)[C@H]3O)[C@H]1C2
inactive: all assays above

C[C@]1(OC(=O)/C=C/c2ccccc2)C[C@@H](O)[C@]2(O)C=CO[C@@H](O[C@@H]3O[C@H](CO)[C@@H](O)[C@H](O)[C@H]3O)[C@@H]21
inactive: all assays above

CC1CCC2C(C)(C)C(O)C(O)CC2(C)C12Cc1c(O)cc(CO)c(C=O)c1O2 (stereo unspecified)
inactive: all assays above

CC1CC(=O)[C@]2(O)C(C(=O)OCCc3ccc(O)cc3)=CO[C@@H](O[C@@H]3O[C@H](CO)[C@@H](O)[C@H](O)[C@H]3O)[C@H]12 (stereo partly specified)
inactive: all assays above

CCc1nnc(NS(=O)(=O)c2ccc(NC(=S)NC(=O)/C=C/c3ccc(F)cc3)cc2)s1
inactive: all assays above

Cc1ccc(Nc2nnc(-c3ccc([N+](=O)[O-])cc3)o2)cc1Cl
inactive: all assays above

Cc1cccc(NC(=O)CN2CCC(c3ccccn3)CC2)c1
inactive: all assays above

COC(=O)C1=CO[C@@H](O[C@@H]2O[C@H](CO)[C@@H](O)[C@H](O)[C@H]2O)[C@@H]2[C@@H](CO)[C@@H](O)C(O)[C@H]12 (stereo partly specified)
inactive: all assays above
